Bioassay records (PubChem)
D1 antag: human D1 dopamine receptor antagonism; P21728; HEK293 TREx D1 cells, calcium flux, dopamine EC80; hits give low values; activity change, negative = inhibition, % at 10 µM; 360,000 tested, 3.2% active; AID 504652; in the data active = activity change below about -30%; note: % is set by controls: 0 for no effect and ±100 for the full control effect
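HEK293 T-REx cells expressing inducible, force-coupled D1 receptor; no-wash Ca dye, 30–90 min RT. Cmpd → 180 s read at 1 Hz → EC80 DA → 180 s read.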
ERG-DNA inh: blocks human ERG Ets domain binding to DNA; Potency, µM (doses to about 76.9 µM), for inactives: top-dose FP activity, negative = inhibition, actives largely listed as inhibitors; fluorescence polarization, His-ERG Ets domain / labelled DNA; 370,000 tested, 0.028% active; P11308; active = well fitted inhibition curve with a large enough effect in the polarisation, with a control signal flat; inconclusive = small, poorly fitted or top-dose-only effect, or effect the other way, or a change in a side signal; inactive = no such curve, though single readings can be large or run the other way; the % refers to the polarisation;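 note: polarization taken with two DNA probes labelled with fluorescein and Texas red; potency is the fitted concentration of half-maximal effect; % of control where 0% means no effect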
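His-tagged ERG Ets domain (1 uM in the protein solution; 300mM KCl, 50mM Tris-HCl, 1mM EDTA, 1mM DTT, pH 7.5) received compound, then a probe mix of 5 nM fluorescein-DNA and 100nM Texas-615-DNA. Fluorescence polarization was read for both dyes.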
D1 ag: human D1 receptor agonism; 360,000 tested, 1% active; HEK293 T-REx D1 cells, calcium flux, agonist mode; activation, % at 2 µM; AID 504660; in the data active = activation above about 30%; note: 0% is about no effect
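Inducible HEK293 T-REx D1 cells, force-coupled to calcium signalling, were plated at 4000 cells/well with tetracycline and held overnight at 30 C. After no-wash calcium dye loading, compound-evoked calcium rise over 180 s flagged agonists.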
D3 antag: antagonists of human D3 dopamine receptor; max response, negative = inhibition, %; D3R cells, DiscoveRx beta-arrestin luminescence, antagonist mode; hits give low values; P35462; 360,000 tested, 2.5% active; in the data active = max response below about -50%; inconclusive = no clear call, values can overlap the other calls; note: % is set by controls: 0 for no effect and ±100 for the full control effect
Target sequence (P35462 whole entry, looked up): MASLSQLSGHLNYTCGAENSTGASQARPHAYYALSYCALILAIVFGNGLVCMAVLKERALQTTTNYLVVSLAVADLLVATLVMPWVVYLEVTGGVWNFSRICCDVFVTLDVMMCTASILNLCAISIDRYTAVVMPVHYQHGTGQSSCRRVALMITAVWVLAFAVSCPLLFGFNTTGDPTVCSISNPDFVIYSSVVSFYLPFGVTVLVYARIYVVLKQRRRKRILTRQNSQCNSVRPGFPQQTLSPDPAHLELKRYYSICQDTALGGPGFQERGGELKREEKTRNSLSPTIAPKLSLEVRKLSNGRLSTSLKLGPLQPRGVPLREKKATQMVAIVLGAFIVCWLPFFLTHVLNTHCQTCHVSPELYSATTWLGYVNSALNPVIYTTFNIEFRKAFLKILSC
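Cells plated overnight at 1500 cells/well, then exposed to library compounds with dopamine controls for 90 minutes at 37 degrees C. DiscoveRx reagent added for 30–60 minutes at room temperature; luminescence read, quantitative HTS format.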
D1 potentiator: potentiators of human D1 dopamine receptor; 360,000 tested, 0.036% active; P21728; HEK293 TREx D1 cells, calcium flux, dopamine EC20 potentiation; potentiation, % at 10 µM; in the data active = potentiation above about 30%; note: 0% is about no effect
D3 ag: activates the human D3 dopamine receptor; 410,000 tested, 0.58% active; D3R DiscoveRx beta-arrestin cells, luminescence, 90 min; max activation, %; in the data active = max activation above about 30%; note: 0% is about no effect
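Agonist mode: compounds and dopamine controls were applied to plated cells for 90 min at 37 degrees C after an overnight attachment at 1500 cells/well. Luminescent read-out followed 30 - 60 minutes at room temperature with DiscoveRx detection reagent.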
An asterisk follows results filed as active; ? = inconclusive; . = no result given; ! = not active in a repeat; [ ] = dose if it differs, or a comment. Shown are actives, neighbours in structure and some others; about 6.1% of the full set was active somewhere.

SMILES	D1 antag	ERG-DNA inh	D1 ag	D3 antag	D1 potentiator	D3 ag
COc1ccccc1CNc1ccc(CNc2ncn[nH]2)cc1	-7	2%	1	7	-2	6
CCc1ccc(NC(=S)NC2CC3CCC(C2)N3Cc2ccco2)cc1 (stereo not given)	-77*	-3%	20	?	-3	-24
COc1ccc2c(c1)NC(c1ccc(F)cc1)=NC(c1ccc(F)cc1)=N2	-9	-3%	1	.	0	-18
COc1cccc(-c2nc3c(c(C)nn3-c3ccccc3)c3cc(OC)c(OC)cc23)c1	-5	2%	1	.	-2	13
c1cnc2c(C3NCCc4c3[nH]c3ccccc43)cccc2c1 (stereo not given)	-57*	-5%	41*	-87*	1	-59
O=C(Cc1ccccc1[N+](=O)[O-])NC1CC1	8	0%	3	-6	-1	9
CC(=O)c1ccc(NC(=O)[C@@H]2CCCN2C2=NS(=O)(=O)c3ccccc32)cc1	0	3%	1	0	-6	-10
COc1cc(OC)cc(C(=O)NC2CC3CCC(C2)N3C)c1 (stereo not given)	-54*	6%	1	-9	-14	-8
COc1cc(OC)c(OC)cc1CN1CCN(c2ccccc2OC)CC1	-4	4%	1	-66*	-7	-32
Cc1cc(Cl)ccc1NC(=O)CCCn1nc(C)c2c(C)n(-c3ccccc3)nc2c1=O	-32*	-1%	-2	.	2	8
Cc1cccnc1C(NC(=O)C1CCN(CCOc2ccc(F)cc2)CC1)c1ccc(F)cc1 (stereo not given)	.	.	.	-71*	.	-15
CN1C2CCC1/C(=C/c1cccn1C)C(=O)/C2=C\c1cccn1C	-6	84%	187*	-3	-4	0
CN(Cc1ccccc1)C(=O)c1nc[nH]c1C(=O)N1CCN(c2ccccc2)CC1	.	-9%	-1	1	-8	0
COc1ccc(OC)c(C2=NO[C@@](CC(=O)O)(C(=O)Nc3ccc4c(c3)OCCO4)C2)c1	2	1%	4	-23	-3	-9
COc1cc2c(cc1OC)CN(Cc1ccc(F)cc1)CC2	-5	41%	1	-30	-2	-27
CC(=O)c1cccc(NC(=S)N2CCC(Cc3ccccc3)CC2)c1	.	-2%	1	-7	-6	-9
CN(C(=O)c1cccc(NC(=O)Cc2cccc([N+](=O)[O-])c2)c1)C1CCCC1	.	2%	.	-75*	.	-19
O=c1oc2cc(O)ccc2cc1-c1nc2c(s1)CCc1ccccc1-2	-23	10%	283*	84	-10	0
COc1ccc([N+](=O)[O-])cc1CN1CCN(c2ncc(Cc3ccccc3)cn2)CC1	.	.	.	-9	.	-7
Cc1ccccc1NC(=O)NNC(=O)c1ccc2ccccc2c1O	-2	6%	0	-13	-4	-5
CCNC(=S)N1CCN(C(c2ccccc2)c2ccccc2)CC1	1	.	5	-20	-4	-10
CCCCCCNC(=O)c1cn(CC)c2cc(N3CCN(C)CC3)c(F)cc2c1=O	-50*	10%	87*	-25	-13	-6
COCCNC(=S)N/N=C/c1ccc(-c2ccc([N+](=O)[O-])cc2)o1	-4	-11%	88*	8	2	-8
O=C(Nc1nonc1-c1ccc(Cl)cc1)c1ccccc1	-29	2%	1	14	-9	-4
CCOC(=O)C1=C(C)N=c2s/c(=C\c3ccc(OC(C)=O)cc3)c(=O)n2C1/C=C/c1ccccc1 (stereo not given)	17	33%	8	4	-3	-11
SMILES	D1 antag	ERG-DNA inh	D1 ag	D3 antag	D1 potentiator	D3 ag
Cc1c(N=NC2=C(O)CC(C)(C)CC2=O)c(=O)n(-c2ccccc2)n1C	-6	1%	3	-63*	6	-45
C/C=C/c1ccc(OCC(O)CNCCc2ccc(OC)cc2)c(OC)c1 (stereo not given)	10	3%	14	-4	-6	-9
CCN(C(=O)c1cn(-c2ccc(OC)cc2)c(=O)c2ccccc12)c1cccc(Cl)c1	-3	3%	6	.	-1	-8
c1ccc(COc2ccc(OCCN3CCCCC3)cc2)cc1	-31*	-2%	43*	-6	-4	-20
CNC(=O)c1cc(C(=O)c2ccc(C(F)(F)F)cc2)c[nH]1	-16	-27%	2	-23	-2	-12
O=C(CCN1C(=O)/C(=C/c2cccs2)SC1=S)Nc1ccccn1	-13	35%	45*	40	-8	-7
CCOc1ccc(CNc2ccc(N3CCN(Cc4ccccc4)CC3)cc2)cc1	-6	-2%	12	-62*	-16	-21
COC(=O)CCC(=O)NC(=S)Nc1ccc(S(=O)(=O)Nc2cc(C)on2)cc1	8	23%	3	-11	-1	2
Cc1c(-c2ccccc2)nc2ccccc2c1C(=O)Oc1ccc([N+](=O)[O-])cc1	-33*	0%	3	0	-7	-6
Cc1cc(OCC(O)CN2CCc3ccccc3C2)cc(C(C)C)c1 (stereo not given)	3	-2%	30	-68*	8	0
O=C(COC(=O)/C=C/c1ccccc1Cl)NCC1CCCO1 (stereo not given)	.	-16%	.	-11	.	1
CCOc1ccc(Oc2ccccc2NS(=O)(=O)c2ccc(CCC(=O)O)cc2)cc1	1	2%	-1	-13	2	2
CC(C)/C=C1\CC/C(=C\c2ccc(N(C)C)cc2)C1=O	-31*	.	243*	-4	2	4
CC(=O)c1cccc(NC(=O)C(C)OC(=O)c2cc(=O)[nH]c3ccccc23)c1 (stereo not given)	-2	5%	0	-2	-6	-1
CC[N+]1(C)[C@@H]2CC[C@H]1CC(OC(=O)[C@H]1CCC(C(=O)OC3C[C@H]4CC[C@@H](C3)[N+]4(C)CC)(c3ccccc3)c3ccccc31)C2 (stereo not given in full)	4	5%	2	12	-1	10
O=C(O)c1cccc(N2C(=O)c3cc([N+](=O)[O-])cc4cc([N+](=O)[O-])cc(c34)C2=O)c1	7	7%	3	-58*	8	-25
CC(=O)c1cccc(NC(=O)Cn2c(C)c3cnn(-c4ccccc4)c(=O)c3c2C)c1	8	3%	1	.	0	-17
CC(OC(=O)C1=COCCO1)C(=O)NC1(C#N)CCCCC1 (stereo not given)	.	-1%	.	11	.	7
C=CCN(c1ccc(C(=O)OC)cc1)S(=O)(=O)c1ccccc1	-5	1%	-3	-76*	-8	1
